Data taken from PubChem BioAssay (NCI).
The panel holds about 79,000 compounds, 15% with a hit somewhere; the sample as a whole holds those more often. The source made the active and inactive calls. Cut-off read from the data, not from the text of the source: active = growth inhibition above about 70%; inactive = the rest.

Experiments:
[1] = NCI Yeast Anticancer Drug Screen. Data for the sgs1 mgt1 strain (AID 161);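 note: 0% = growth of cultures given vehicle only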; conditions: S. cerevisiae sgs1 mgt1 strain, active compounds read high
Procedure, shortened: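 Mutant yeast exposed to compound; growth scored against vehicle-only wells.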

[2] = NCI Yeast Anticancer Drug Screen. Data for the CLN2oe strain (AID 163);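 note: 0% = growth of vehicle-only control cultures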; conditions: S. cerevisiae CLN2oe strain, active compounds read high
Procedure, shortened: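 Strain altered in cell-cycle control, incubated with compound; growth compared to solvent-treated controls.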

[3] = NCI Yeast Anticancer Drug Screen. Data for the cln2 rad14 strain (AID 165);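 note: 0% = growth equal to vehicle treated cultures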; conditions: S. cerevisiae cln2 rad14 strain, active compounds read high
Procedure, shortened: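 The screen exposed genetically defined yeast (cln2 rad14) to test compounds and scored growth inhibition relative to vehicle-treated controls.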

[4] = NCI Yeast Anticancer Drug Screen. Data for the bub3 strain (AID 167); conditions: S. cerevisiae bub3 mutant strain, active compounds read high
Procedure, shortened: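 Screening used yeast with an engineered genetic alteration affecting cell cycle control. Compound-exposed cultures were compared with vehicle cultures, and reduced growth was taken as inhibition.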

[5] = NCI Yeast Anticancer Drug Screen. Data for the wt2 strain (AID 169);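 note: 0% = growth of vehicle-treated yeast cultures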; conditions: S. cerevisiae wt2 strain growth inhibition, active compounds read high
Procedure, shortened: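 Steps: yeast strain treated with compound; growth recorded; inhibition calculated relative to cultures given vehicle alone.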

[6] = NCI Yeast Anticancer Drug Screen. Data for the mlh1 strain (AID 171);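 note: 0% = growth of vehicle-treated control cultures of the same strain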; conditions: S. cerevisiae mlh1 strain growth inhibition, active compounds read high
Procedure, shortened: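 Yeast screen: mutant strain plus compound, growth scored against vehicle control wells.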

[7] = NCI Yeast Anticancer Drug Screen. Data for the sgs1 strain (AID 173);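 note: 0% = growth of vehicle-only control cultures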; conditions: S. cerevisiae sgs1 mutant, active compounds read high
Procedure, shortened: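 Inhibition of yeast growth served as the measure. The mutant strain was treated with each compound, and growth was normalised to cultures receiving vehicle alone.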

[8] = NCI Yeast Anticancer Drug Screen. Data for the mlh1 rad18 strain (AID 175); conditions: S. cerevisiae mlh1 rad18 strain growth inhibition, active compounds read high
Procedure, shortened: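 Compound-treated yeast growth, normalised to vehicle controls. Strain bears defined DNA repair mutations.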

[9] = NCI Yeast Anticancer Drug Screen. Data for the rad18 strain (AID 177); conditions: S. cerevisiae rad18 mutant growth inhibition, active compounds read high
Procedure, shortened: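 Inhibition values reflect reduced yeast growth compared with vehicle-treated controls, using a strain engineered with a DNA damage repair defect.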

[10] = at 5.0 µM (retest, dose inferred, filed as 0.5)
[11] = at 50.0 µM (retest, dose inferred, filed as 5.0)

Measured: growth inhibition

NC(CS)C(=O)NCCNc1ccc(NCCNC(=O)C(N)CS)c2c1C(=O)c1c(O)ccc(O)c1C2=O (configuration not stated)
inactive: [1]; [10] 6% | [1]; [11] -32% | [2]; at 1.2 µM -4% | [2]; at 3.7 µM 4% | [2]; at 11.0 µM -10% | [2]; at 100.0 µM 56% | [3]; [10] 20% | [3]; [11] -57% | [4]; at 1.2 µM -29% | [4]; at 3.7 µM -21% | [4]; [10] 13% | [4]; at 11.0 µM -34% | [4]; [11] -54% | [4]; at 50.0 µM 68.2% | [4]; at 100.0 µM 51% | [5]; at 1.2 µM -19% | [5]; at 3.7 µM -57% | [5]; at 11.0 µM -63% | [5]; at 100.0 µM 64% | [6]; at 1.2 µM -34% | [6]; at 3.7 µM -35% | [6]; at 11.0 µM -33% | [6]; at 100.0 µM 62% | [7]; at 1.2 µM -23% | [7]; at 3.7 µM -36% | [7]; at 11.0 µM -27% | [7]; at 100.0 µM 63% | [8]; [10] 13% | [9]; at 1.2 µM 3% | [9]; at 3.7 µM -10% | [9]; at 11.0 µM -8% | [9]; at 100.0 µM 61%
active: [1]; at 50.0 µM 78.7% | [2]; at 33.0 µM 84% | [3]; at 50.0 µM 74.2% | [4]; at 33.0 µM 81% | [5]; at 33.0 µM 81% | [6]; at 33.0 µM 85% | [7]; at 33.0 µM 84% | [8]; [11] 80% | [8]; at 50.0 µM 72.5% | [9]; at 33.0 µM 84%
